Results taken from the supplement of paper PMC9694430.

Tests used:
Test in all cases: thermal shift delta Tm vs DMSO control; higher = stronger stabilization (binding)
Settings in all cases: 12.5 µM; protein concentration 2 µM
[1] = test system: LOC_OS02G45750-cb003
Outline: (§1)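 Heating from 25°C to 95°C at 0.05°C/s, fluorescence was recorded for 19.5 μl wells of 2 μM E. coli-expressed, purified rice kinase domain in 100 mM potassium phosphate pH 7.5, 150 mM NaCl, 10% glycerol and 5 × SYPRO Orange with compound in DMSO. Boltzmann fits gave melting temperatures for this differential scanning fluorimetry assay. The shift reported is the mean of three replicates against the DMSO-only protein.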

[2] = test system: LOC_OS02G54510-cb004
Outline: as §1

[3] = test system: LOC_OS03G04050-cb001
Outline: as §1

[4] = test system: LOC_OS03G12390-cb001
Outline: as §1

[5] = test system: LOC_OS03G27990-cb004
Outline: as §1

[6] = test system: LOC_OS03G50450-cb001
Outline: as §1

[7] = test system: LOC_OS03G50810-cb003
Outline: as §1

[8] = test system: LOC_OS04G35114-cb001
Outline: as §1

[9] = test system: T1, LOC_OS04G38480-cb003
T1 sequence (whole entry): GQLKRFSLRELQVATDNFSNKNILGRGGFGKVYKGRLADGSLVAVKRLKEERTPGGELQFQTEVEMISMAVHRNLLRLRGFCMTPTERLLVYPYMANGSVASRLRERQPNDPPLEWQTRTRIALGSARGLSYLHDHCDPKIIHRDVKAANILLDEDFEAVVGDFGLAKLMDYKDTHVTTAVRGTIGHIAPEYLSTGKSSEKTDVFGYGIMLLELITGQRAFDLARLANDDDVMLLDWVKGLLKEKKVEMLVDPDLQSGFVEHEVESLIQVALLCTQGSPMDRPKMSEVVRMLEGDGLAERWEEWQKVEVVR
Outline: as §1

[10] = test system: T2, LOC_OS04G41100-cb001
T2 sequence (whole entry): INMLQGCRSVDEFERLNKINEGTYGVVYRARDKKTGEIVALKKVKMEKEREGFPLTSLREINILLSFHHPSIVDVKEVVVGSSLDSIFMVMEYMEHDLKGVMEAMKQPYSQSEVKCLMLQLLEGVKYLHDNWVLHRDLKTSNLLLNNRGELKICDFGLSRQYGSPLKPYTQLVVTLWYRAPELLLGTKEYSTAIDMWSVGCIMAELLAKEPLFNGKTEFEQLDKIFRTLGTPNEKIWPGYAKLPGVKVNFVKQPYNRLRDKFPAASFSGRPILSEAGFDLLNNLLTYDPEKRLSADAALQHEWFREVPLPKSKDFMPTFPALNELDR
Outline: as §1

[11] = test system: LOC_OS04G57630-cb004
Outline: as §1

[12] = test system: LOC_OS05G07850-cb002
Outline: as §1

[13] = test system: LOC_OS05G16824-cb004
Outline: as §1

[14] = test system: LOC_OS05G28520-cb001
Outline: as §1

[15] = test system: LOC_OS05G30820-cb001
Outline: as §1

[16] = test system: LOC_OS05G43570-cb004
Outline: as §1

[17] = test system: LOC_OS06G16330-cb003
Outline: as §1

[18] = test system: T3, LOC_OS06G22820-cb001
T3 sequence (whole entry): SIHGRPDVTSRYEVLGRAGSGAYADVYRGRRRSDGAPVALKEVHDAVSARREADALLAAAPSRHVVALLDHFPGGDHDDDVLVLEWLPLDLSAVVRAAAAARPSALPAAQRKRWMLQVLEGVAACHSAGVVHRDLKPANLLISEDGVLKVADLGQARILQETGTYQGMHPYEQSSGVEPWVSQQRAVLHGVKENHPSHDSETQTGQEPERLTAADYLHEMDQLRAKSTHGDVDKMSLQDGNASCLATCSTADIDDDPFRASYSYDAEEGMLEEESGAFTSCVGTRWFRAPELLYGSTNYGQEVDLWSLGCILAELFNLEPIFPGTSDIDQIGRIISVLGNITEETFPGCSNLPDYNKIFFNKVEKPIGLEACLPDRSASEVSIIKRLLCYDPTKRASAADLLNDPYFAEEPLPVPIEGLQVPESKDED
Outline: as §1

[19] = test system: LOC_OS07G06570-cb004
Outline: as §1

[20] = test system: LOC_OS07G07230-cb001
Outline: as §1
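Further: purified Escherichia coli-expressed rice kinase domain construct.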

LOC_OS06G16330-cb003, sequence (as listed by the source): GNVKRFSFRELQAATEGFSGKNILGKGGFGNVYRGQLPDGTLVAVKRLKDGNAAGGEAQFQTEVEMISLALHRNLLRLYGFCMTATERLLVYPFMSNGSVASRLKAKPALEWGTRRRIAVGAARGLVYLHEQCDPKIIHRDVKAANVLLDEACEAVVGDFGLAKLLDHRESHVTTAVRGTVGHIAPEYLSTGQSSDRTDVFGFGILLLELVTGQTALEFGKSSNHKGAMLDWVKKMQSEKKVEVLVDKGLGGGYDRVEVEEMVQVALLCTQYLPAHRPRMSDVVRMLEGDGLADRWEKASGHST

SMILES | thermal shift delta Tm [1] [°C] | thermal shift delta Tm [2] [°C] | thermal shift delta Tm [3] [°C] | thermal shift delta Tm [4] [°C] | thermal shift delta Tm [5] [°C] | thermal shift delta Tm [6] [°C] | thermal shift delta Tm [7] [°C] | thermal shift delta Tm [8] [°C] | thermal shift delta Tm [9] [°C] | thermal shift delta Tm [10] [°C] | thermal shift delta Tm [11] [°C] | thermal shift delta Tm [12] [°C] | thermal shift delta Tm [13] [°C] | thermal shift delta Tm [14] [°C] | thermal shift delta Tm [15] [°C] | thermal shift delta Tm [16] [°C] | thermal shift delta Tm [17] [°C] | thermal shift delta Tm [18] [°C] | thermal shift delta Tm [19] [°C] | thermal shift delta Tm [20] [°C]
Cn1c(Nc2ccc(C(F)(F)F)cc2)nc2cc(Oc3ccnc(-c4ncc(C(F)(F)F)[nH]4)c3)ccc21 | 2.26 | 2.15 | 0.84 | 2.43 | 0.45 | 1.16 | 1.92 | 1.17 | 4.08 | 1.82 | 1.62 | 0.57 | 1.67 | 0.86 | 0.81 | 3.24 | 1.24 | 2.74 | 1.82 | -0.2
CC(=O)c1c(C)c2cnc(Nc3ccc(N4CCNCC4)cn3)nc2n(C2CCCC2)c1=O | 6.05 | 0.3 | 0.22 | 5.44 | 2.08 | 0.53 | 2.97 | 3.19 | 1.9 | 1.04 | 0.52 | 5.93 | 5.52 | 0.05 | 0.23 | 0.31 | 4.77 | -0.1 | 0.7 | 0.73
COc1ccc(COc2ccc(Cc3cnc(N)nc3N)cc2OC)cc1 | 0.53 | 0.05 | 0.43 | -0.14 | 0.29 | 0.04 | 0.55 | 0.34 | 1.41 | 0.24 | 0.05 | 0.49 | -1.41 | 0.33 | 0.26 | 0.4 | 1.65 | 0.41 | 0.82 | -0.38
c1cn2cc(-c3ccc4cn[nH]c4c3)nc(Nc3ccc(N4CCOCC4)cc3)c2n1 [Entospletinib (GS-9973)] | 0.66 | 1.02 | 0.92 | 3.99 | 1.72 | 4.22 | 2.13 | 2.13 | 2.56 | 1.01 | 0.36 | 7.87 | 0.89 | 1.02 | 0.84 | 0.74 | 9.22 | 0.27 | 1.71 | 0.6
COC(=O)[C@]12CCC(C)(C)C[C@H]1[C@H]1C(=O)C=C3[C@@]4(C)C=C(C#N)C(=O)C(C)(C)[C@@H]4CC[C@@]3(C)[C@]1(C)CC2 [Bardoxolone Methyl] | 0.78 | -3.73 | -0.12 | -11.6 | -4.29 | -0.95 | -3.78 | -4.61 | -6.53 | -1.7 | -4.85 | -6.24 | -7.05 | -4.77 | 0.07 | -2.54 | -3.91 | 0.1 | 0.47 | 0.11
O=c1cc(N2CCOCC2)oc2c(-c3ccc4c(c3)OCCO4)csc12 | 0.67 | -0.08 | 0.24 | 0.53 | 0.46 | 0.44 | 0.8 | 1.85 | 1.22 | 0.17 | 0.03 | 6 | 1.81 | -0.12 | 0.24 | 0.13 | 0.18 | 0.4 | 1.45 | 0.63
Cc1cc2c(F)c(Oc3ncnn4cc(OC[C@@H](C)OC(=O)[C@H](C)N)c(C)c34)ccc2[nH]1 | 1.3 | -0.11 | 0.25 | -0.23 | 1.72 | -0.29 | 0.18 | 5.17 | 0.59 | 0.68 | 0.17 | 2.83 | 1.32 | 0.65 | 0.41 | 0.24 | 0.16 | 0.5 | 0.52 | 0.42
CCN(C)S(=O)(=O)Nc1ccc(F)c(C(=O)c2c[nH]c3ncc(-c4cnc(C5CC5)nc4)cc23)c1F | 3.15 | 0.87 | 0.3 | 0.5 | 0.47 | 0.08 | 0.44 | 2.53 | 0.81 | 0.37 | 1.47 | 6.9 | 1.58 | 1.1 | 0.45 | 0.13 | 1.23 | 0.65 | 0.34 | 1.77
O=C(NCCO)c1cccc(-c2cc(Nc3ccc(OC(F)(F)F)cc3)ncn2)c1 | -1.95 | 0.81 | 0.63 | -0.13 | 0.4 | 0.68 | 0.15 | 0.49 | 0.52 | 0.56 | -0.03 | 1.54 | 0.97 | -0.03 | 0.29 | 0.15 | 1.76 | 0.84 | 0.21 | -0.33
Cc1ccc2nc(NCCN)c3ncc(C)n3c2c1 | 1.07 | 0.24 | 0.59 | -0.09 | 0.55 | 0.62 | 0.58 | 0.91 | 0.69 | 1.54 | -0.03 | 0.79 | -0.92 | 0.44 | 0.61 | 0.49 | 0.49 | 0.81 | 1.79 | 0.68
CC(C)(C)c1cnc(CSc2cnc(NC(=O)C3CCNCC3)s2)o1 | 0.84 | 0.08 | 0.58 | 0.18 | 0.11 | 0.05 | 0.57 | 0.29 | 0.55 | 10.7 | -0.47 | 0.35 | -1.08 | 0.48 | 0.47 | 0.31 | 0.18 | 2.84 | 0.7 | -0.01
CN(C)Cc1cccc(N/C(=C2\C(=O)Nc3cc(C(N)=O)ccc32)c2ccccc2)c1 | 1.35 | 0.37 | 0.38 | 3.49 | 3.05 | 0.35 | 1.47 | 3.48 | 0.38 | 0.47 | 0.27 | 5.34 | 2.95 | 0.22 | 0.46 | 0.7 | 0.53 | 0.79 | 1.03 | 0.16
